According to PubChem BioAssay:

Test system: Sonic hedgehog protein (Shh)
Assay: small-molecule binders of Shh protein, primary screen, biochemical, small-molecule microarray, 635/667 nm fluorescence (AID 1151);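 note: Shh protein binding to compounds spotted on small-molecule microarray slides; score combines spot fluorescence intensity with signal-to-noise across triplicate slides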
Conditions: small-molecule microarray binding, 635 nm fluorescence; higher = more signal

Structure (SMILES)	composite z-score
C[N+](C)(C)CCCCNC(=O)[C@H]1C[C@H]2C(=O)N[C@@H](Cc3ccccc3)C(=O)N2[C@H]1c1ccc(O)cc1	2.04
[N-]=[N+]=NCc1ccccc1C[C@]1(C(=O)N2CCOCC2)N=C(c2ccc(OCCCO)cc2)O[C@H]1c1ccccc1N=[N+]=[N-]	1.02
CC(=O)NCCCC[C@@H]1NC(=O)[C@@H]2C[C@H](C(=O)NCCCCN(C)C)[C@H](c3cccc(OCCO)c3)N2C1=O	1.04
COc1ccc(C(O)C2C=CC3C(=O)N(c4ccccc4)C(=O)C3N2Nc2ccc(C(C)C)cc2)cc1OCc1ccccc1 (stereo not given)	0.55
[N-]=[N+]=Nc1ccccc1[C@H]1OC(c2ccc(OCCCO)cc2)=N[C@@]1(Cc1ccccc1)C(=O)O	1.07
O=C(NCc1ccccc1)[C@@]1(Cc2ccccc2)N=C(c2ccc(OCCCO)cc2)O[C@H]1c1ccccc1	-0.183
CCOC1=C2C(CN(S(=O)(=O)c3ccc(C)cc3)C2c2ccc(C)cc2)C2C(=O)N(c3ccccc3)C(=O)C2C1 (stereo not given)	0.364
CCOC(=O)C[C@H]1[C@H](OC(=O)c2ccc(C(=O)c3ccccc3)cc2)[C@@H](NC(=O)c2ccc(-c3ccccc3)cc2)c2cc(OCCCO)ccc2N1C(=O)c1ccccc1	1.08
COCCOC(=O)N1C(=O)[C@@]2(c3cc(C#Cc4ccc(OC)cc4)ccc31)[C@H](c1ccc(O)cc1)N1[C@H](c3ccccc3)[C@H](c3ccccc3)OC(=O)[C@H]1[C@@H]2C(=O)NC[C@H](O)c1ccccc1	2.05
COc1ccc(C(=O)O[C@H]2CC[C@]3(C)C4=C(CCC3C2(C)C)[C@]2(C)CC[C@H]([C@H](C)CCCC(C)C)[C@@]2(C)CC4)cc1 (stereo not given in full)	1
